Experimental data taken from PubChem BioAssay (EPA / NIEHS).
Active and inactive are the calls of the source. The calls were made as follows: active = hit-call score of the fitted dose curve at least 0.9, where 1 is the maximum; inactive = score below 0.9.

Columns and labels:
Conditions in all cases: mRNA level, 48 h; actives raise or lower the signal
[1] = read-out: Apolipoprotein A-V (APOA5) gene, APOA5 (gene 116519); experiment: LTEA_HepaRG_APOA5: Life Technologies and Expression Analysis (LTEA) Assay for Apolipoprotein A-V (APOA5) gene using HepaRG (AID 2283474)
In short: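 Concentration-response of APOA5 expression in HepaRG: eight half-log doses to 100 uM, 48 h, qRT-PCR normalized to ACTB/GAPDH/POLR2A, bidirectional fitting with 0.5% DMSO as baseline.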

[2] = read-out: Apoptosis regulator Bcl-2 (Homo sapiens) (UniProt P10415); experiment: LTEA_HepaRG_BCL2: Life Technologies and Expression Analysis (LTEA) Assay for Bcl-2 gene using HepaRG (AID 2283475);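 also: BCL2 transcript by TaqMan qRT-PCR normalised to ACTB GAPDH and POLR2A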
In short: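 Plated human HepaRG cells are exposed to test chemicals for 48 h across eight concentrations from 100 uM downward in half-log steps (0.5% DMSO). BCL2 expression is then measured by qRT-PCR with housekeeping normalisation and fitted bidirectionally against vehicle.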

[3] = read-out: Bcl-2 (BID) gene, BID (gene 637); experiment: LTEA_HepaRG_BID: Life Technologies and Expression Analysis (LTEA) Assay for Bcl-2 (BID) gene using HepaRG (AID 2283476)
In short: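 Cells are plated, cultured 48 h, switched to serum-free induction medium, then dosed 48 h (100 uM top, half-log steps, 0.5% DMSO). RNA is isolated and BID expression read by qRT-PCR.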

Caspase-3 (Homo sapiens) = Caspase-3 (Homo sapiens) (UniProt P42574); experiment: LTEA_HepaRG_CASP3: Life Technologies and Expression Analysis (LTEA) Assay for cysteine-aspartic acid protease (CASP3) using HepaRG (AID 2283477)
In short: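 Transcript-level assay: CASP3 mRNA in human HepaRG after 48 h treatment, eight half-log concentrations from 100 uM in 0.5% DMSO, quantified by qRT-PCR.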

[4] = read-out: Cytochrome P450 (CYP24A1), CYP24A1 (gene 1591); experiment: LTEA_HepaRG_CYP24A1: Life Technologies and Expression Analysis (LTEA) Assay for Cytochrome P450 (CYP24A1) using HepaRG (AID 2283478)
In short: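 Gene expression of CYP24A1 by TaqMan qRT-PCR in HepaRG after 48 h treatment, highest concentration 100 uM; activity fitted in both directions relative to DMSO vehicle.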

[5] = read-out: Cytochrome P450 (CYP1A2), CYP1A2 (gene 1544); experiment: LTEA_HepaRG_CYP1A2: Life Technologies and Expression Analysis (LTEA) Assay for Cytochrome P450 (CYP1A2) using HepaRG (AID 2283479);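 as to AC50: TaqMan qRT-PCR transcript level normalized to ACTB GAPDH and POLR2A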
In short: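 In duplicate wells, HepaRG cultures maintained in 0.5% DMSO were treated 48 h across an 8-point, half-log series topping at 100 uM; phenobarbital (1 mM) served as induction control. Expression was read by qRT-PCR.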

[6] = read-out: cysteine-aspartic acid protease (CASP8), CASP8 (gene 841); experiment: LTEA_HepaRG_CASP8: Life Technologies and Expression Analysis (LTEA) Assay for cysteine-aspartic acid protease (CASP8) using HepaRG (AID 2283480)
In short: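 Concentration-response in duplicate up to 100 uM (half-log steps, 0.5% DMSO) on differentiated HepaRG cultures for 48 h. Expression change of CASP8 mRNA is determined by TaqMan qRT-PCR with housekeeping-gene normalization.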

[7] = read-out: Cytochrome P450 (CYP2B6), CYP2B6 (gene 1555); experiment: LTEA_HepaRG_CYP2B6: Life Technologies and Expression Analysis (LTEA) Assay for Cytochrome P450 (CYP2B6) using HepaRG (AID 2283481)
In short: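 Human HepaRG, 48 h dosing, 0.5% DMSO vehicle, top dose 100 uM. CYP2B6 transcript by qRT-PCR, housekeeping-normalized, bidirectional curve fit.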

[8] = read-out: Cytochrome P450 2C19 (Homo sapiens) (UniProt P33261); experiment: LTEA_HepaRG_CYP2C19: Life Technologies and Expression Analysis (LTEA) Assay for CYP2C19 using HepaRG (AID 2283482)
In short: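 Endpoint: CYP2C19 mRNA change, bidirectional fit vs 0.5% DMSO. Cells: HepaRG, 48 h exposure, eight-point series topping at 100 uM. Quantitation: qRT-PCR normalized to ACTB, GAPDH, POLR2A.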

CYP2C8 (gene 1558) = experiment: LTEA_HepaRG_CYP2C8: Life Technologies and Expression Analysis (LTEA) Assay for CYP2C8 using HepaRG (AID 2283483)
In short: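 This is a transcriptional endpoint in HepaRG cultures: 48 h exposure, highest concentration 100 uM. CYP2C8 mRNA is quantified by TaqMan qRT-PCR.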

CYP2C9 (gene 1559) = experiment: LTEA_HepaRG_CYP2C9: Life Technologies and Expression Analysis (LTEA) Assay for CYP2C9 using HepaRG (AID 2283484)
In short: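 Eight-point concentration-response (highest 100 uM, half-log dilutions) in HepaRG cells for 48 h; CYP2C9 expression by qRT-PCR normalized to ACTB, GAPDH, POLR2A. Bidirectional fit, DMSO baseline.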

CYP2E1 (gene 1571) = experiment: LTEA_HepaRG_CYP2E1: Life Technologies and Expression Analysis (LTEA) Assay for CYP2E1 using HepaRG (AID 2283485)
In short: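 Readout is qRT-PCR of CYP2E1 mRNA, normalized to three housekeeping genes and fitted bidirectionally against 0.5% DMSO. HepaRG cells were dosed 48 h at eight concentrations, highest 100 uM with half-log dilutions.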

CYP4A11 (gene 1579) = experiment: LTEA_HepaRG_CYP4A11: Life Technologies and Expression Analysis (LTEA) Assay for CYP4A11 using HepaRG (AID 2283486)
In short: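 Human hepatic HepaRG cultures receive duplicate 48 h exposures across a concentration-response series topping at 100 uM. Expression changes in CYP4A11 are measured by qRT-PCR relative to DMSO controls.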

[9] = read-out: Cytochrome P450 3A4 (Homo sapiens) (UniProt P08684); experiment: LTEA_HepaRG_CYP3A4: Life Technologies and Expression Analysis (LTEA) Assay for CYP3A4 using HepaRG (AID 2283487)
In short: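 HepaRG, 48 h exposure, 8-pt CRC from 100 uM (half-log), 0.5% DMSO, duplicates; serum-free induction medium. Readout: CYP3A4 mRNA, qRT-PCR, ACTB/GAPDH/POLR2A normalization. Bidirectional fit vs DMSO.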

[10] = read-out: DNA damage-inducible transcript 3 (DDIT3), DDIT3 (gene 1649); experiment: LTEA_HepaRG_DDIT3: Life Technologies and Expression Analysis (LTEA) Assay for DNA damage-inducible transcript 3 (DDIT3) using HepaRG (AID 2283488)
In short: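 Cells are human HepaRG liver cells treated for 48 h with eight half-log concentrations up to 100 uM in 0.5% DMSO. Transcript levels come from qRT-PCR normalized to three housekeeping genes, with activity fitted in both directions relative to vehicle.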

[11] = read-out: Pro-epidermal growth factor (Homo sapiens) (UniProt P01133); experiment: LTEA_HepaRG_EGF: Life Technologies and Expression Analysis (LTEA) Assay for Epidermal growth factor (EGF) using HepaRG (AID 2283489)
In short: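 Concentration-response mRNA assay: HepaRG cells dosed 48 h (max 100 uM, 0.5% DMSO), EGF measured by qRT-PCR and normalized to ACTB/GAPDH/POLR2A.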

[12] = read-out: Early growth response protein 1 (EGR1) transcription factor, EGR1 (gene 1958); experiment: LTEA_HepaRG_EGR1: Life Technologies and Expression Analysis (LTEA) Assay for Early growth response protein 1 (EGR1) transcription factor using HepaRG (AID 2283490)
In short: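 EGR1 expression change in human HepaRG after 48 h chemical exposure, assessed by housekeeping-normalized qRT-PCR; concentration-response up to 100 uM, fitted in both directions against DMSO controls.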

[13] = read-out: Ezrin (EZR), EZR (gene 7430); experiment: LTEA_HepaRG_EZR: Life Technologies and Expression Analysis (LTEA) Assay for Ezrin (EZR) using HepaRG (AID 2283491)
In short: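 Read-out is EZR transcript level by qRT-PCR, normalized to three housekeeping genes and fitted bidirectionally against the DMSO control. Human HepaRG cells received test chemicals for 48 h at eight half-log concentrations up to 100 uM in 0.5% DMSO.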

[14] = read-out: Cytochrome P450 3A7 (Homo sapiens) (UniProt P24462); experiment: LTEA_HepaRG_CYP3A7: Life Technologies and Expression Analysis (LTEA) Assay for CYP3A7 using HepaRG (AID 2283492)
In short: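 qRT-PCR of CYP3A7 in HepaRG lysates after 48 h treatment; concentration-response (8 points, max 100 uM) analysed bidirectionally relative to 0.5% DMSO controls.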

CYP3A5 (gene 1577) = experiment: LTEA_HepaRG_CYP3A5: Life Technologies and Expression Analysis (LTEA) Assay for CYP3A5 using HepaRG (AID 2283493)
In short: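 Human HepaRG hepatic cells receive 48 h chemical treatment at eight concentrations (half-log steps from 100 uM) in 0.5% DMSO. Expression of CYP3A5 is quantified by Fluidigm qRT-PCR and normalized to three reference genes.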

Measured: AC50

Chain of Cytochrome P450 3A4 (Homo sapiens) (P08684 whole entry, looked up): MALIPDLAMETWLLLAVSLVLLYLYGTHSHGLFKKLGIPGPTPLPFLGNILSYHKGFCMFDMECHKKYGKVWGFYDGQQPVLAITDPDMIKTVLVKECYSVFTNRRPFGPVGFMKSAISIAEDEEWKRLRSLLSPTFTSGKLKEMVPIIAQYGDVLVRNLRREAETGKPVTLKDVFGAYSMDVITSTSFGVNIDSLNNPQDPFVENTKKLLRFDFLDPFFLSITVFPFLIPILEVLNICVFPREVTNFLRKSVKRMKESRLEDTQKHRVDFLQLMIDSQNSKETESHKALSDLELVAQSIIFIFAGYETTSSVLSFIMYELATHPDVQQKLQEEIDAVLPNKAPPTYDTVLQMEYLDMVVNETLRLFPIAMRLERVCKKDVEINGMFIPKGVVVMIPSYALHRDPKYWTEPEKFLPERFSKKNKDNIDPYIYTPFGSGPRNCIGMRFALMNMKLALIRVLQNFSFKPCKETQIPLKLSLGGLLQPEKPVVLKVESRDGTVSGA
Chain of Caspase-3 (Homo sapiens) (P42574 whole entry, looked up): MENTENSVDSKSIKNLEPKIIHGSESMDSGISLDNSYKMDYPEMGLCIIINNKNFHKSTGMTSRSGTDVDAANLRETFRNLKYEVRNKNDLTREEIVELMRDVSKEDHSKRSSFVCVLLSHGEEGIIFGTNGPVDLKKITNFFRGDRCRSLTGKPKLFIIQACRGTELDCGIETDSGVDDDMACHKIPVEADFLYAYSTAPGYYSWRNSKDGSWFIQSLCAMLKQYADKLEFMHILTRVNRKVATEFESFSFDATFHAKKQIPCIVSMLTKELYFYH
Chain of Cytochrome P450 3A7 (Homo sapiens) (P24462 whole entry, looked up): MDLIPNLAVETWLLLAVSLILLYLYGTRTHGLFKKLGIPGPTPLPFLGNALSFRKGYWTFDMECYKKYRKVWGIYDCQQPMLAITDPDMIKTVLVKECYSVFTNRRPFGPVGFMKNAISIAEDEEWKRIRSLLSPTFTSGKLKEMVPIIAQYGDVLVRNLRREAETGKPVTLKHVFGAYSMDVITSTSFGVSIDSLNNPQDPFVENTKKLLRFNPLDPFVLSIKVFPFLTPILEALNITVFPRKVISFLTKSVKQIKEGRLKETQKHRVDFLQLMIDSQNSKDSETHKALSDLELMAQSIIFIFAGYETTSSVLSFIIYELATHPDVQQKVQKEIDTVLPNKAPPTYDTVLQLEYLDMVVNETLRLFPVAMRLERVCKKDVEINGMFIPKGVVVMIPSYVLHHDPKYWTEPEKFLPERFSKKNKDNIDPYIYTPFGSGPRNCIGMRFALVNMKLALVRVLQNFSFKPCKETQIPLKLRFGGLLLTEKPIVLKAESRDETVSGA
Chain of Apoptosis regulator Bcl-2 (Homo sapiens) (P10415 whole entry, looked up): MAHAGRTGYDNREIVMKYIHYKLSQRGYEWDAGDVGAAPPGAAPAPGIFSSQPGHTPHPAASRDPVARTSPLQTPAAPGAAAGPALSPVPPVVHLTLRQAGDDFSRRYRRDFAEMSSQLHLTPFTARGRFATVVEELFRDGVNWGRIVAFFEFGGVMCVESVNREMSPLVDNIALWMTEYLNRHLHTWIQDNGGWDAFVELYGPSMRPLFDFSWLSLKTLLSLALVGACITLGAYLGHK
Chain of Cytochrome P450 2C19 (Homo sapiens) (P33261 whole entry, looked up): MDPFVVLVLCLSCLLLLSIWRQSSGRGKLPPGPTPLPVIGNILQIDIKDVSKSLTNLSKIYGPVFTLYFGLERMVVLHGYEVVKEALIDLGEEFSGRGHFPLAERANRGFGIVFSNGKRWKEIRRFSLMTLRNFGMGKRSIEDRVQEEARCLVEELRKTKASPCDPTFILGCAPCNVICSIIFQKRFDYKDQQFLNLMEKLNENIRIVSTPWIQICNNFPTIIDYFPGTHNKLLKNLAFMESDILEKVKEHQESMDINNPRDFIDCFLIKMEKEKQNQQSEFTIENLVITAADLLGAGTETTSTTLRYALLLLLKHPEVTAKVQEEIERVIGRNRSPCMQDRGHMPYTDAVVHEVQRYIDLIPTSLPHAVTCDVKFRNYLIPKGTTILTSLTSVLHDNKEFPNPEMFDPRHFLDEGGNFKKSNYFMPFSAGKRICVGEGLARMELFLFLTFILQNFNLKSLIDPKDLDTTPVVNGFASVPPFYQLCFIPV

CC(COc1ccc(Oc2ccccc2)cc1)Oc1ccccn1 (stereo not drawn)
active: [5] 13.1 µM | [7] 3.68 µM | CYP2E1 (gene 1571) 35.7 µM | CYP4A11 (gene 1579) 12.5 µM | [9] 11.8 µM | [11] 31.5 µM
inactive: all other assays above

CCCSP(=O)(OCC)SCCC
active: [1] 12.9 µM | [7] 2.48 µM | CYP2C8 (gene 1558) 5.47 µM | CYP2E1 (gene 1571) 25.8 µM
not listed: [9] | [12]
inactive: all other assays above

CCCCSP(=O)(SCCCC)SCCCC
active: [5] 13 µM | [7] 12.5 µM | CYP2E1 (gene 1571) 63.4 µM | CYP4A11 (gene 1579) 76.2 µM | [9] 26.1 µM | [10] 76 µM
not listed: [8]
inactive: all other assays above

CCOC(=O)CC(SP(=O)(OC)OC)C(=O)OCC (stereo not drawn)
active: [7] 50 µM | CYP2E1 (gene 1571) 25.1 µM
not listed: CYP2C8 (gene 1558) | [12]
inactive: all other assays above

CC(Oc1cccc(Cl)c1)C(=O)O (stereo not drawn)
active: [7] 2.24 µM | [8] 7.31 µM | CYP2C9 (gene 1559) 2.04 µM | CYP2E1 (gene 1571) 4.01 µM | [9] 10 µM | [14] 14.2 µM
not listed: CYP2C8 (gene 1558)
inactive: all other assays above

CC1(C(=O)Nc2ccc(O)c(Cl)c2Cl)CCCCC1
active: [9] 21.4 µM
not listed: [12]
inactive: all other assays above
